Reference: PubChem BioAssay (Tox21)
Records with an inconclusive call do not appear. Calls of active or inactive are those of the source. The call rests on the fitted dose curve; in most records, active means well fitted cell-killing curve with a large enough effect in the repeat runs; inconclusive means weak or mixed curves, or effect the other way; inactive means no such curve, though single readings can be large or run the other way.

Experiment: Caspase-3/7 induction in CHO-K1 cells by small molecules, qHTS cell viability counter screen (AID 1346979); further: nearly all actives have a fitted effect of over 35% in size
Details: CellTiter-Fluor fluorescence, 17 h; series mostly up to 92.4 µM; activity change, negative = cytotoxicity: at the top concentration
Excerpt: National Center for Advancing Translational Sciences [NCATS]
NIH Chemical Genomics Center [NCGC]
U.S. Environmental Protection Agency [EPA]
National Institutes of Environmental Health Sciences [NIEHS]
National Toxicology Program [NTP]
U.S. Food and Drug Administration [FDA]
Apoptosis is a process of programmed cell death and plays a central role in the development of multicellular organisms. It is a highly regulated process and induces cell death by activating caspases, which are the members of cysteine aspartic acid-specific protease (caspase) family. Caspases involved in apoptosis are classified by their mechanism of action as initiator caspases (caspase-2, -8, -9 and -10) and executioner caspases (caspase-3, -6, and -7). Inhibition of apoptosis results in number of cancers, autoimmune diseases, inflammatory diseases and viral infection. To identify small molecule compounds that induce apoptosis, a homogeneous, luminescent Caspase-Glo 3/7 assay was used. Wild type CHO-K1 cells were used to screen Tox21 libraries for identifying caspase-3/7 activity inducers. Also cytotoxicity of the compounds was tested in parallel by measuring the cell viability using CellTiter-Fluor assay system in the same wells.
Tox21 Assay Protocol Summary:
CHO-K1 cells were dispensed at 1,500 per well in 5uL of culture medium into white solid bottom 1536-well plates (Corning Life Sciences, Corning, NY) using a Multidrop Combi (Thermo Scientific, Waltham, MA) dispenser. The assay plates were incubated at 37 C and 5% CO2 for 5hr, and then 23nL of compounds dissolved in DMSO and positive control were transferred using a Pintool station (Wako, San Diego, CA). The assay plates were incubated at 37C and 5% CO2 for 17hr. For cytotoxicity read, after 16hr incubation at 37C, 1uL CellTiter-Fluor reagent (Promega Corporation, Madison, WI) was added to each well of the assay plates using Flying Reagent Dispenser (FRD, Aurora Discovery, San Diego, CA). After 1hr incubation at 37C and 5% CO2, the fluorescence signal was quantified using a ViewLux plate reader (PerkinElmer, Shelton, CT).
On the % scale 0 is the no-effect control and ±100 the full control effect; potency means the concentration at half of the fitted maximal effect.

Row | Structure (SMILES) | activity change, negative = cytotoxicity | Potency
1 | O=S(=O)(O)SSS(=O)(=O)O | -0.063% (inactive) | 
2 | CC(=O)N(CC(O)CO)c1c(I)c(C(=O)NCC(O)CO)c(I)c(C(=O)NCC(O)CO)c1I (stereo not given) | -2.4% [at 42.5 µM] (inactive) | 
3 | CCC(C)(C)C1CCC(=O)CC1 | 2.65% (inactive) | 
4 | CNCc1ccccc1 | -2.86% [at 42.5 µM] (inactive) | 
5 | NC(=O)C1(N2CCCCC2)CCN(CCCC(=O)c2ccc(F)cc2)CC1 | 1.61% [at 42.5 µM] (inactive) | 
6 | CCCCCCCCCCCCC1CO1 (stereo not given) | -1.32% (inactive) | 
7 | Nc1ccc(S(=O)(=O)Nc2ccccn2)cc1 | 2.24% [at 42.5 µM] (inactive) | 
8 | CCCCOC(=O)C(C)OC(=O)CCC (stereo not given) | 2.54% (inactive) | 
9 | N#CCCOCCOCCC#N | 9.66% (inactive) | 
10 | CCOc1ccc(NC(=O)OC(C)C)cc1OCC | 3.93% (inactive) | 
11 | C[C@H]1O[C@H](O[C@H]2[C@H](O)[C@@H](O)[C@@H](O[C@H]3[C@H](O)[C@@H](O)[C@H](O)O[C@@H]3CO)O[C@@H]2CO)[C@H](O)[C@@H](O)[C@@H]1N[C@H]1C=C(CO)[C@@H](O)[C@H](O)[C@H]1O | 14.1% [at 42.5 µM] (inactive) | 
12 | O=CN1CCOCC1 | 7.86% (inactive) | 
13 | C[C@H](CCC(=O)NCC(=O)O)[C@H]1CC[C@H]2[C@@H]3[C@H](O)C[C@@H]4C[C@H](O)CC[C@]4(C)[C@H]3C[C@H](O)[C@]12C | -0.903% (inactive) | 
14 | CCC(CO)CO | -1.11% (inactive) | 
15 | C=CC(C)(O)CC/C=C(\C)CC (stereo not given) | 9.55% (inactive) | 
16 | CCOC(=O)OCC/C(SC(=O)OCC)=C(\C)N(C=O)Cc1cnc(C)nc1N | 4.08% [at 42.5 µM] (inactive) | 
17 | CC(C)(C)c1ccc(C=O)cc1 | 2.01% (inactive) | 
18 | C/C=C(\C)C(=O)OCC/C=C\CC | 3.04% (inactive) | 
19 | Oc1ccccc1Cc1ccccc1O | -8.75% (inactive) | 
20 | CCC(C)N (stereo not given) | 13.1% (inactive) | 

Row | Structure (SMILES) | activity change, negative = cytotoxicity | Potency
21 | NCCc1ccn[nH]1 | -0.0152% [at 42.5 µM] (inactive) | 
22 | Nc1ccc(C(=O)OCC(O)CO)cc1 (stereo not given) | 5.15% [at 42.5 µM] (inactive) | 
23 | Cc1nc2n(c(=O)c1CCN1CCC(C(=O)c3ccc(F)cc3)CC1)CCS2 | -5.34% [at 42.5 µM] (inactive) | 
24 | C=CCOc1c(Br)cc(C(C)(C)c2cc(Br)c(OCC=C)c(Br)c2)cc1Br | 7.92% [at 42.5 µM] (inactive) | 
25 | OC[C@@H](O)[C@H](O)[C@@H](O)[C@@H](O)CO | -0.889% (inactive) | 
26 | CC1=CC[C@H](CC=O)C1(C)C | 4.14% (inactive) | 
27 | CC(C)SCc1ccco1 | 4.5% [at 42.5 µM] (inactive) | 
28 | CC1=NN(c2ccc(S(=O)(=O)O)cc2)C(=O)C1N=Nc1ccccc1 (stereo not given) |  | 48.6 µM (active)
29 | Cc1nc2ccccc2c(=O)o1 | 9.26% (inactive) | 
30 | Nc1nc(=O)n([C@@H]2O[C@H](CO)[C@@H](O)[C@@H]2F)cc1I | -3.63% [at 42.5 µM] (inactive) | 
31 | CCC(C)(CCC(C)C)C(=O)[O-].CCC(C)(CCC(C)C)C(=O)[O-].[Zn+2] (stereo not given) | 1.14% (inactive) | 
32 | CNC(=O)C(c1ccccc1)c1ccccc1 | 10.2% (inactive) | 
33 | CC(=O)OC(C)c1ccccc1 (stereo not given) | -2.18% (inactive) | 
34 | C1CCN2C[C@@H]3C[C@@H](CN4CCCC[C@@H]34)[C@H]2C1 | -0.139% [at 42.5 µM] (inactive) | 
35 | CC(C)CCO | -0.42% (inactive) | 
36 | O=C(Oc1ccccc1C(=O)O)c1ccccc1O | -2.69% [at 42.5 µM] (inactive) | 
37 | CCC(O)C(C)(C)C (stereo not given) | -4.65% (inactive) | 
38 | COc1ccc(NS(=O)(=O)c2ccc(N)cc2)nn1 | 6.26% [at 42.5 µM] (inactive) | 
39 | O=C1c2ccccc2-c2ccccc21 | 0.591% (inactive) | 
40 | CC(C)COC(=O)COc1ccc(Cl)cc1Cl | 11.9% (inactive) | 
